Measured values reported in PubChem BioAssay (NCATS).
Values joined by “and” are separate entries in the source; they are usually repeats but may differ in a detail not shown here. Identical values can stand only once. Results filed as inconclusive are left out. The source holds several records for some structures; these can differ, active in one and inactive in another. Active and inactive are the calls of the source. Calls follow the shape of the dose curve; as a rule, active = well fitted cell-killing curve with a large enough effect; inconclusive = small, poorly fitted or top-dose-only effect; inactive = no such curve, though single readings can be large or run the other way.

Assay: Cell Viability - LYMP2-001 (AID 921); also: nearly all actives have a fitted effect of over 70% in size
Conditions: LYMP2-001 lymphoblastoid cell viability; series mostly up to 92.2 µM
Text: NIH Chemical Genomics Center [NCGC]
NIH Molecular Libraries Screening Centers Network [MLSCN]
National Institutes of Environmental Health Sciences [NIEHS]
National Toxicology Program [NTP]
We have developed a 1536-well cell-based assay for quantitative high throughput screening (qHTS) against a number of cell lines to determine in vitro cytotoxicity of small molecules. This particular assay uses a human lymphoblastoid cell line (LYMP2-001) purchased from Coriell Institute for Medical Research.
NCGC Assay Protocol Summary:
The CellTiter-Glo luminescent cell viability assay (Promega) is a homogeneous method to measure the number of viable cells in culture. The end point readout of this assay is based on quantitation of intracellular ATP, an indicator of metabolic activity, using the luciferase reaction. Luciferase catalyzes the oxidation of beetle Luciferin to oxyluciferin and light in the presence of ATP. The luminescent signal is proportional to amount of ATP present.
Using the CellTiter-Glo luminescent cell viability assay, the amount of cellular ATP was measured in the lymphoblastoid cell line with complete culture medium following compound treatment for 24 hours. The assay was performed in opaque white Kalypsys 1536-well plates. In the screen, tetraoctylammonium bromide was used as positive control. Library compounds were measured for their ability to cause acute toxicity in the cell line, as reflected by a decrease in intracellular ATP levels, in a concentration-dependent manner. […] AC50 values were determined from concentration-response data modeled with the standard Hill equation.
qHTS protocol for CellTiter Glo lymphoblastoid cellular assay
[Step] [Parameter] [Value] [Description]
1. Reagent; 5 uL; 2500 lymphoblastoid cells/well
2. Time; 5 hr; 37 C incubation
4. Controls; 23 nL; Tetraoctylammonium bromide 6.4pM to 92 uM
5. Time; 24 hr; 37 C incubation
6. Reagent; 5 uL; CellTiter Glo reagent
7. Time; 30 min; Room Temperature
8. Detection; Luminescence; Viewlux plate reader
Keywords: cell viability, cytotoxicity, lymphoblastoid cell line, luminescence, NTPHTS, NTPHTS_NCGC, NIEHS, DSSTox, MLSMR, MLSCN, NIH Roadmap, qHTS, NCGC
Potency is read from the fitted curve at half-maximal effect.

| SMILES | Potency |
| --- | --- |
| O=C1C2(Cl)C3(Cl)C4(Cl)C(Cl)(Cl)C5(Cl)C3(Cl)C1(Cl)C5(Cl)C24Cl (stereo not given) | inactive and 39.8 µM (active) |
| Nc1ccccc1C(=O)OCCc1ccccc1 | inactive |
| OC(c1ccc(Cl)cc1)(c1ccc(Cl)cc1)C(Cl)(Cl)Cl | inactive |
| ClC1=C(Cl)C2(Cl)C3C(Cl)C(Cl)CC3C1(Cl)C2(Cl)Cl (stereo not given) | inactive |
| C=CC(=O)OCC(CO)(COC(=O)C=C)COC(=O)C=C | 3.16 µM (active) |
| ClC1=C(Cl)C(Cl)(Cl)C(Cl)=C1Cl | 5.01 µM (active) |
| CN(C)c1ccc(N=O)cc1 | 0.631 µM (active) |
| CC(C)CC(C)Nc1ccc(Nc2ccccc2)cc1 (stereo not given) | 15.8 µM (active) |
| C[C@@H]1CC[C@@]2(OC1)O[C@H]1[C@@H](O)[C@H]3[C@@H]4CC[C@H]5C[C@@H](O[C@@H]6O[C@H](CO)[C@H](O[C@@H]7O[C@H](CO)[C@@H](O)[C@H](O[C@@H]8OC[C@@H](O)[C@H](O)[C@H]8O)[C@H]7O[C@@H]7O[C@H](CO)[C@@H](O)[C@H](O[C@@H]8O[C@H](CO)[C@@H](O)[C@H](O)[C@H]8O)[C@H]7O)[C@H](O)[C@H]6O)[C@H](O)C[C@]5(C)[C@H]4CC[C@]3(C)[C@H]1[C@@H]2C | 10 µM (active) |
| Oc1c(Br)c(Br)c(Br)c(Br)c1Br | inactive |
| O=Nc1ccc(Nc2ccccc2)cc1 | 2.51 µM (active) |
| FC(F)(F)c1ccc(Cl)cc1 | inactive |
| [CH3][Hg][Cl] | 1.58 µM (active) |
| COP(=O)(OC)O/C(=C\Cl)c1cc(Cl)c(Cl)cc1Cl | inactive |
| N#CC(Cl)Cl | 10 µM (active) |
| CCCCCCCCn1sccc1=O | 2 µM (active) |
| O=[N+]([O-])C(Br)Br | 7.94 µM (active) |
| Clc1ccc(C(c2ccc(Cl)cc2)C(Cl)Cl)cc1 | inactive |
| O=[N+]([O-])c1cc(C(F)(F)F)cc([N+](=O)[O-])c1Cl | 25.1 µM (active) |
| c1cc(OCC2CO2)cc(OCC2CO2)c1 (stereo not given) | 31.6 µM (active) |
| N#CSCSC#N | 5.01 µM (active) |
| O=C(CCl)c1ccccc1 | 7.94 µM (active) |
| O=C(O)C1C(C(=O)O)C2(Cl)C(Cl)=C(Cl)C1(Cl)C2(Cl)Cl (stereo not given) | inactive |
| c1ccc2cc3c(cc2c1)-c1cccc2cccc-3c12 | inactive |
| C#CCO | inactive |
